The list is not random: actives were taken first. Their share in the collection is about 2.6%.
TSG101-PTAP inh: blocks PTAP binding to human TSG101, validation; 44,000 tested, under 10 active; Q99816; Fluorescence polarization, FITC-PTAP peptide/Tsg101, 20 min; Potency, µM (series often up to 115 µM), most hits filed as inhibitors; further: potency means the concentration at half of the fitted maximal effect; 0% is about no effect
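Fluorescence polarization: Tsg101 binding domain (10 uM final) in 10 mM HEPES pH 7.5, 0.15 M NaCl, 0.01% Tween 20, 3 mM EDTA, 0.1 mM TCEP; compounds pinned; FITC-PTAP peptide 50 nM final; 20 min, r.t.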
GALK inhibitor: inhibits human galactokinase | P51570 | recombinant GALK, Kinase-Glo ATP luminescence, 1 h | Potency, µM (titrated, usually from 57.5 µM), without a hit: at the top dose activity, negative = inhibition, actives largely listed as inhibitors | 44,000 tested, under 10 active;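 further: plate controls were full GALK reaction for no effect and reaction lacking GALK for full effect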
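5 nM GALK; 35 uM ATP; 100 uM D-galactose; 20 mM HEPES pH 8.0, 5 mM MgCl2, 60 mM NaCl, 1 mM DTT, 0.01% BSA; 1 h RT; Kinase-Glo Plus luminescence.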
B2AR arrestin ag: agonists recruiting beta-arrestin to human beta2-adrenergic receptor | HTLA Tango cells, beta-arrestin recruitment, luciferase luminescence, 18 h | 44,000 tested, under 10 active | P07550 | Potency, µM (series often up to 46.1 µM), most hits filed as activators;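 further: potency means the concentration at half of the fitted maximal effect; 0% = DMSO and full agonism = EC100 isoproterenol or metaproterenol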
Target sequence (P07550 whole entry, looked up): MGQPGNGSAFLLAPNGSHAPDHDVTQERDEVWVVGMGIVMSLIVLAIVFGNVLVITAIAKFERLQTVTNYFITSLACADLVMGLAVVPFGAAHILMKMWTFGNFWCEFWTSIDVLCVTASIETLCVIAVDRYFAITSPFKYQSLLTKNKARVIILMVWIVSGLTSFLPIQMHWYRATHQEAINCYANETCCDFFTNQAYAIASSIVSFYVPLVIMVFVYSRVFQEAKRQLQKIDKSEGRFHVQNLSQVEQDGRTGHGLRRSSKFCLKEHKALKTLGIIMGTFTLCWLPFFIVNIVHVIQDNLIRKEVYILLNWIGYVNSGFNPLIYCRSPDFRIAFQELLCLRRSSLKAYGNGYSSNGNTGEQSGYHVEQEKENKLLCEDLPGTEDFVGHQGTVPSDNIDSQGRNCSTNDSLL
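Tango cells expressing recombinant beta2-AR and beta-arrestin were treated with compounds (up to 46 microM titration) in DMEM with 1% FBS for 18 hr at 37 degrees C. Beta-arrestin recruitment drove tTA-dependent luciferase, read by luminescence; curves were fitted and classed.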
GPR32 ag: activates human resolvin D1 receptor GPR32; CHO-K1 GPR32 beta-arrestin PathHunter luminescence, 90 min; zero percent set by DMSO-only wells; AID 1346428; 48,000 tested, 2.5% active; activation, % at 76.9 µM; O75388;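 active means activation of at least 60% and not above a set upper limit, about 1 call in 100 departs from these limits; inconclusive means activation of 40% to 60%, or above that upper limit; inactive means activation under 40%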; further: 0% is about no effect
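Using DMSO wells as EC0, agonist-induced signal was taken as chemiluminescence from beta-Gal reconstituted upon beta-arrestin recruitment to GPR32 in CHO-K1 cells after 90 min compound treatment.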
GALC G270D up: enhancers of human galactocerebrosidase G270D mutant activity in cells; Potency, µM (highest dose often 57.5 µM), most hits filed as activators; 45,000 tested, 0.1% active; P54803; 145M-Twi-hGALC-G270D cells (Twitcher mouse brain line with human GALC G270D), HMU-beta-Gal fluorescence, 48 h; further: potency means the concentration at half of the fitted maximal effect; 0% is about no effect; nearly all actives have a fitted effect of over 65% in size
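Mutant human GALC (G270D), stably expressed in a Twitcher mouse brain cell line lacking endogenous GALC, is measured in live-treated cells via 6-hexadecanoylamino-4-methylumbelliferyl-β-galactoside hydrolysis (0.1 mM final, pH 5.2) with fluorescent detection.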
An asterisk follows results filed as active. Unless noted, the call rests on the fitted dose curve; in most records, active means well fitted curve in the direction sought with a large enough effect; inconclusive means small, poorly fitted or top-dose-only effect, or another doubt; inactive means no such curve, though single readings can be large; an effect the other way counts as inactive or inconclusive.

Screening Cc1nc2c(-c3ccccc3)c(C)nn2c(C)c1CCC(=O)Nc1ccccc1F returned TSG101-PTAP inh inactive, GALK inhibitor 8.9%, B2AR arrestin ag inactive, GPR32 ag 60.5* and GALC G270D up inactive.
For COc1cccc(C(=O)NCCc2sc(-c3cccc(C)c3)nc2C)c1 the results were TSG101-PTAP inh inactive, GALK inhibitor 0.5%, B2AR arrestin ag inactive, GPR32 ag 19.6 and GALC G270D up inactive.
For CCOc1ccc(CCNC(=O)c2ccc3[nH]c(C)c(C)c3c2)cc1 the results were TSG101-PTAP inh inactive, GALK inhibitor 1.0%, B2AR arrestin ag inactive, GPR32 ag 72.4* and GALC G270D up inactive.
Screening COCCCNC(=O)c1oc2c(c1C)-c1nn(Cc3ccccc3Cl)cc1CC2 returned TSG101-PTAP inh inactive, GALK inhibitor 3.2%, B2AR arrestin ag inactive, GPR32 ag -21.9 and GALC G270D up inactive.
Screening Cc1ccccc1NS(=O)(=O)c1ccc2[nH]cc(C(=O)NC3CCCCC3)c(=O)c2c1 returned TSG101-PTAP inh inactive, GALK inhibitor -0.4%, B2AR arrestin ag inactive, GPR32 ag -9.3 and GALC G270D up inactive.
CCCC(O)c1nc2ccccc2n1CCCCOc1ccc(OC)cc1 (stereo unspecified) was read as TSG101-PTAP inh inactive, GALK inhibitor 2.7%, B2AR arrestin ag inactive, GPR32 ag 90.8* and GALC G270D up inactive.
Screening CCCCCCCCCCCCOCCO returned GPR32 ag 13.5 and GALC G270D up inactive.
`CCOc1ccc(Cc2nccc3cc(OCC)c(OCC)cc23)cc1OCC` gave GPR32 ag 88.3* and GALC G270D up inactive.
`CC(C)(C)c1ccc(C(=O)NCC(c2cccs2)S(=O)(=O)c2cccs2)cc1` (stereo unspecified) gave TSG101-PTAP inh inactive, GALK inhibitor 0.1%, B2AR arrestin ag inactive, GPR32 ag -7.6 and GALC G270D up inactive.
`COc1ccc(NC(=O)c2c(C)oc3ccc(O)c(CN4CCC(C)CC4)c23)cc1` gave TSG101-PTAP inh inactive, GALK inhibitor 1.8%, B2AR arrestin ag inactive and GPR32 ag 39.6.
Cc1cccc(NC(=O)Cn2c(=O)oc3cc(S(=O)(=O)N4CCCCCC4)ccc32)c1 was read as TSG101-PTAP inh inactive, GALK inhibitor 2.2%, B2AR arrestin ag inactive, GPR32 ag 37.9 and GALC G270D up inactive.
CN(C)[C@@H](CCOc1cccc2ccccc12)c1ccccc1 was read as GPR32 ag 3.6 and GALC G270D up inactive.
For C#C[C@]1(O)CC[C@H]2[C@@H]3CCc4cc(OC5CCCC5)ccc4[C@H]3CC[C@@]21C the results were GPR32 ag 68.0* and GALC G270D up inactive.
For COc1ccccc1-c1nnc(SCC(=O)c2ccc(Cl)cc2)n1-c1ccccc1 the results were TSG101-PTAP inh inactive, GALK inhibitor 1.9%, B2AR arrestin ag inactive, GPR32 ag 79.5* and GALC G270D up inactive.
`NC(=O)C1(N2CCCCC2)CCN(CCCN2c3ccccc3CCc3ccc(Cl)cc32)CC1` gave GPR32 ag inconclusive and GALC G270D up inactive.
Screening Cc1cc2[nH]c(=O)c(=O)[nH]c2cc1S(=O)(=O)N1CCN(c2ccccc2)CC1 returned TSG101-PTAP inh inactive, GALK inhibitor 3.2%, B2AR arrestin ag inactive, GPR32 ag 95.0* and GALC G270D up inactive.
Screening CCc1ccc(Sc2cc(C(=O)NCc3cccc(OC)c3)c3ccccc3n2)cc1 returned TSG101-PTAP inh inactive, GALK inhibitor -4.4%, B2AR arrestin ag inactive, GPR32 ag 5.6 and GALC G270D up inactive.
Screening COC(=O)C(C)NC(=O)N1CCN(c2nnc(C)c3c(C)n(-c4ccc(Cl)cc4)nc23)CC1 (stereo unspecified) returned TSG101-PTAP inh inactive, GALK inhibitor 2.2%, B2AR arrestin ag inactive, GPR32 ag 7.2 and GALC G270D up inactive.

From PubChem
